Screens (PubChem BioAssay)
Shown are actives, neighbours in structure and some others; about 11% of the full set was active somewhere.
JMJD2A Tudor = inhibitors of human JMJD2A Tudor domain. O75164. Potency, µM (highest dose often 114 µM), actives largely listed as inhibitors. actives 4.4% (n = 390,000). AlphaScreen JMJD2A-Tudor / H3K4me3 peptide binding; also: nearly all actives have a fitted effect of over 50% in size
HP1b binding inh = inhibitors of HP1-beta chromodomain binding to methylated histone tails | AlphaScreen HP1-beta / biotin-H3K9me3 peptide binding | Potency, µM (titrated, usually from 114 µM), hits mostly inhibitors | actives 0.56% (n = 390,000); also: nearly all actives have a fitted effect of over 70% in size
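HP1-beta protein (50 nM final) preincubated 30 min at room temperature with biotinylated H3(1-18)K9me3 peptide (50 nM) in PBS pH 7.4, 0.01% Tween-20, then compound added for 30 min. AlphaScreen streptavidin donor/nickel chelate acceptor beads (10 ug/mL final), 30 min dark, luminescence read.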
BAZ2B inh = BAZ2B (human) inhibition; Q9UIF8; AlphaScreen BAZ2B-H3K14Ac peptide displacement; Potency, µM (highest dose often 114 µM), most hits filed as inhibitors; actives 4.4% (n = 360,000); AID 504333; also: nearly all actives have a fitted effect of over 60% in size
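AlphaScreen luminescence quantifies BAZ2B engagement of H3K14Ac peptide; the protein and biotinylated peptide are both at 50 nM final, buffer PBS pH 7.4 with 0.01% Tween-20, all steps at room temperature.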
PLK1 PBD block = inhibitors of human PLK1 polo-box domain binding; P53350; Plk1 PBD binding of FITC phosphopeptide, fluorescence polarization; Potency, µM, actives largely listed as inhibitors; actives 2.8% (n = 360,000); AID 720504; also: series mostly up to about 57 µM; nearly all actives have a fitted effect of over 65% in size
Target sequence (P53350 whole entry, looked up, the tested form may be a part): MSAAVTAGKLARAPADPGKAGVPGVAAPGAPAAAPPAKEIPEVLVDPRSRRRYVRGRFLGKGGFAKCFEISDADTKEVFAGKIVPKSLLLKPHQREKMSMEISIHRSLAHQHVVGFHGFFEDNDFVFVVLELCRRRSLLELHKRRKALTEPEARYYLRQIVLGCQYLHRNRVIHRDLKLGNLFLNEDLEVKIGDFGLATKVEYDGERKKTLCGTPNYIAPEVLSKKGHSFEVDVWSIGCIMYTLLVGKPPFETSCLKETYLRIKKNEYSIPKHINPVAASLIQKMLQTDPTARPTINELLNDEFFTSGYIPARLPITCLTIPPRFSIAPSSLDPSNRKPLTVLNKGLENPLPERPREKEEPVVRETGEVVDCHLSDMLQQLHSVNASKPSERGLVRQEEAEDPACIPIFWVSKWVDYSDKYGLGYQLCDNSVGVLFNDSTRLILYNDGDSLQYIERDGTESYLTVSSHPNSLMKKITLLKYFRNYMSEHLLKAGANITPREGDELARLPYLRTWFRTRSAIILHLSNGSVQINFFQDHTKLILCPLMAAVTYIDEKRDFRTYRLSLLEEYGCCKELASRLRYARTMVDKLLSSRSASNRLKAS
VDR inhibitor = blocks the human vitamin D receptor; actives 0.93% (n = 400,000); VDR-SRC2-3 peptide fluorescence polarization, 2 h; Potency, µM, actives largely listed as inhibitors; P11473
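Compounds are added to VDR with labelled SRC2-3 coactivator peptide and held 2 h at room temperature. Inhibition of the VDR–peptide interaction is then read as a change in fluorescence polarization.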
G9a block = inhibitors of human histone lysine methyltransferase G9a. Potency, µM (series often up to 102 µM), usual class: inhibitors. Q96KQ7. AID 504332. actives 8.8% (n = 350,000). G9a H3K9 monomethylation, AlphaScreen, 2 h; also: nearly all actives have a fitted effect of over 75% in size
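Signal arises when biotinylated H3K9 peptide, once monomethylated, bridges streptavidin donor and antibody-captured acceptor beads. Enzyme at 20 nM was preincubated 15 min with test compounds; peptide 500 nM and SAM 20 uM then reacted for 2 h.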
Numbers stand for hits; 0 = inactive; ? = inconclusive; - = not tested or not shown; [ ] = remark or other dose. Calls follow the shape of the dose curve; as a rule, active = well fitted curve in the direction sought with a large enough effect; inconclusive = small, poorly fitted or top-dose-only effect, or another doubt; inactive = no such curve, though single readings can be large; an effect the other way counts as inactive or inconclusive.

SMILES | JMJD2A Tudor | HP1b binding inh | BAZ2B inh | PLK1 PBD block | VDR inhibitor | G9a block
NC(=O)CSc1nnc(Cc2ccc3c(c2)OCO3)n1C1CCCCC1 | ? | 0 | 0 | 27µM | 0 | 0
COc1ccc(C(=O)n2nc(-c3ccco3)nc2NCc2cccs2)cc1 | 0 | 0 | 0 | - | 0 | 10µM
O=C(NCC1CCCO1)C(=O)N/N=C/c1ccccc1C(=O)O (stereo not drawn) | 0[11.4 µM] | 0 | 0 | 27µM | 0 | 0
C#CCOCCOCCOCCNc1nc(N2CCOCC2)nc(N2CCN(C(=O)[C@H]([C@@H](C)CC)n3cc([C@@H](N)Cc4ccc(O)cc4)nn3)CC2)n1 | 0 | 0 | 0 | 0 | 0 | ?
Cc1cc(C)c(S(=O)(=O)Nc2nnc(C)s2)c(C)c1 | ? | 0 | 0 | 3.36µM | ? | 0
CC(OC(=O)CSc1ccc([N+](=O)[O-])cc1)C(=O)NCc1ccco1 (stereo not drawn) | 0 | 0 | 0 | 0 | 0 | 0
COC(=O)C1CCN(C2CN(Cc3ccc(F)cc3)S(=O)(=O)C2)CC1 (stereo not drawn) | - | - | - | 0 | - | -
O=S(=O)(O)c1ccc(NN=Cc2ccccc2O)cc1 | 100µM | 0 | - | 0 | 0 | -
Cc1cccc(NC(=S)N(CCCN2CCOCC2)Cc2ccccn2)c1 | 0 | 0 | 0 | 0 | 0 | 0
O=C(N/N=C/c1ccc([N+](=O)[O-])cc1)c1cccs1 | 0 | 0 | 0 | 0 | 0 | 50.1µM
CN(O)/C=c1/ccc2c(n1)C(=O)C=CC=2 | 20µM | 0 | 7.94µM | 0 | 0 | 10µM
COc1cccc(-c2nc(CS(=O)CC(=O)NC(C)CCc3ccccc3)c(C)o2)c1 (stereo not drawn) | 0 | 0 | 0 | ? | 0 | ?
CN(CC(=O)Nc1ccc(F)c(F)c1F)C(=O)C1CCCO1 (stereo not drawn) | 0 | 0 | 0 | 0 | 0 | 0[12.7 µM]
COc1ccc(-c2cn3c(n2)sc2cc(C(=O)NCCc4ccc(OC)cc4OC)ccc23)cc1 | 0 | 0 | 0 | - | 0 | 0
O=S(=O)(Nc1nnc(C2CCCCC2)s1)c1ccc(F)cc1 | 0 | 0 | 0 | 0 | 0 | ?
O=C(COC(=O)Cn1cnc2ccccc2c1=O)Nc1ccccc1Sc1ccc(Cl)cc1 | 0 | 0 | 0 | 0 | 0 | 0
Cc1nnc(N/N=C/c2cc(C)n(-c3ccc(F)cc3)c2C)n1N | 0 | 0 | 50µM | 0 | 0 | ?
NNc1nc2c(Cl)ccc(Cl)c2s1 | 45µM | 0 | 50µM | 0 | 0 | ?
O=C(CCn1c(=O)oc2ccccc21)N1CCCCCC1 | 0 | 0 | 0 | 0 | 0 | 0
CCCn1c(=N)n(CC(=O)c2ccc([N+](=O)[O-])cc2)c2ccccc21 | 0 | 0 | 35.5µM | 0 | 0 | 39.8µM
CC(C)c1cccc(C(C)C)c1NC(=O)CCN1C(=O)NC2(CCCC2)C1=O | 0 | 0 | 0 | 0 | 0 | 0[2.33 µM]
COc1cc(C(=O)COC(=O)c2ccncc2)cc(OC)c1OC | 0 | 0 | - | 0 | 0 | -
O=C1CN(C(=O)c2cccc(Br)c2)c2ccccc2N1 | 0 | 0 | 0 | 0 | 0 | 0
CCN(C(=O)CN1C(=O)NC2(CCCc3ccccc32)C1=O)c1ccc(F)cc1 (stereo not drawn) | 0 | 0 | 0 | 0 | 0 | 0[12.7 µM]
CC(C)CCNC(=O)C(NS(=O)(=O)c1ccc2c(c1)c(=O)n(C)c(=O)n2C)c1ccccc1 (stereo not drawn) | 0 | 0 | 0 | 0 | 0 | 8.9µM
SMILES | JMJD2A Tudor | HP1b binding inh | BAZ2B inh | PLK1 PBD block | VDR inhibitor | G9a block
CCOC(=O)C(C)Sc1nnc(Cc2cc(=O)[nH]c(=O)[nH]2)n1-c1ccc(Cl)cc1 (stereo not drawn) | ? | 0 | 0 | 21µM | ? | ?
Clc1ccccc1-c1nnc2sc(-c3ccc4c(c3)OCO4)nn12 | ? | ? | 0 | 4.7µM | ? | 1.8µM
Cc1cccc(NC(=O)CC2SC(=O)N(c3ccccc3)C2=O)c1 (stereo not drawn) | 0 | 0 | 0 | 15µM | ? | ?
Cc1cccc(-c2n[nH]c(=S)n2/N=C/c2ccco2)c1 | 7.9µM | 0 | 0 | 0 | 0 | -
COCCNC(=S)N1CCN(c2nc(-c3ccc(Cl)cc3)cs2)CC1 | 32µM | 0 | 0 | 24µM | 0 | ?
CCC(c1nnc(SCC(=O)NCCc2ccc(Cl)cc2Cl)o1)N(C)C (stereo not drawn) | 0 | 0 | 0 | 27µM | 0 | 40µM
COc1ccccc1NC(=O)Nc1nc(CC(=O)Nc2cccc(F)c2)cs1 | 0 | 0 | 0 | 0 | 0 | 39.8µM
O=C(O)C(Cc1ccccc1)N1C(=O)c2c(Cl)c(Cl)c(Cl)c(Cl)c2C1=O (stereo not drawn) | 89.1µM | 0 | - | ? | 0 | -
